# Mdm2-MdmX inh – human Mdm2/MdmX binding inhibition; O15151+Q00987; SaOS-2 split-luciferase Mdm2/MdmX complementation, luminescence; inhibition, % at 8 µM; 3% of 330,000 active; AID 485346;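 active = inhibition of at least 50% at 8 µM in the primary screen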
# Target sequence (O15151 whole entry, looked up): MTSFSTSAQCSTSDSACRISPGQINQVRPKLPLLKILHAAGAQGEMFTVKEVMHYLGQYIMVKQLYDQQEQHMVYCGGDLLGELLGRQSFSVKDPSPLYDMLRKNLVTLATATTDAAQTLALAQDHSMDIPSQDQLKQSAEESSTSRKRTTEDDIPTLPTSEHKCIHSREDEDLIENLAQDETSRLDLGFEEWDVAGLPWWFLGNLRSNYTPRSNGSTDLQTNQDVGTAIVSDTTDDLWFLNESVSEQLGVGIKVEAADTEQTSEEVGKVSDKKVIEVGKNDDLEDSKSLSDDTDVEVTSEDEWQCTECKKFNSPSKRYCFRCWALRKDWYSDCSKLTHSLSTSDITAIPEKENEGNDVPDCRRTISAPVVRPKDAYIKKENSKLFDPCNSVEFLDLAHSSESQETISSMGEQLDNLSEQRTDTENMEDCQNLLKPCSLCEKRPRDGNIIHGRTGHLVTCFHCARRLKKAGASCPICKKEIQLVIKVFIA
# Target sequence (Q00987 whole entry, looked up): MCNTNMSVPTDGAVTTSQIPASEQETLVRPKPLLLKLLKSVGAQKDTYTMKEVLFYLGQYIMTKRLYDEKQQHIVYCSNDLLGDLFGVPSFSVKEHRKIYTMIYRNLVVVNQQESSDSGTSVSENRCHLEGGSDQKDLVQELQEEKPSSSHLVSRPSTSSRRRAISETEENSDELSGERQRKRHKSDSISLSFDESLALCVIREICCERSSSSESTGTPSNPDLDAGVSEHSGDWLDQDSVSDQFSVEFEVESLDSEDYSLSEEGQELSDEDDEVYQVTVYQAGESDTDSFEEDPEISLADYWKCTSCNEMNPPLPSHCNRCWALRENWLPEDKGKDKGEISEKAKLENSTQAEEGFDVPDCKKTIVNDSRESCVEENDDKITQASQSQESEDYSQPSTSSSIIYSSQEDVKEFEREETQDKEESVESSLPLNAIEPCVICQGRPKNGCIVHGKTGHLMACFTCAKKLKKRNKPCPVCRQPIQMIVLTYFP
# aSyn 5UTR inh – 5' untranslated region of α-synuclein, MLPCN primary screen; alpha-synuclein 5'UTR reporter, inhibitor activity; inhibition, % (tested at 7.5 µM); 0.82% of 300,000 active; in the data active = inhibition above about 60%; inconclusive = no clear call, values can overlap the other calls;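 note: H4 neuroglioblastoma cells stably carrying SNCA 5'UTR luciferase fusion; 0% = DMSO wells and 100% = positive control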
# Gli-Sufu antag – blocks Gli-Sufu signaling in a luciferase reporter. Sufu-KO-LIGHT fibroblasts, Gli luciferase reporter luminescence. inhibition, % at 5 µM. 0.74% of 340,000 active;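 active = inhibition above about 55%, limit read from the data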;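 note: 0% = DMSO-treated cells and 100% = wells with medium but no cells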
# CSC inhib – blocks cancer stem cells; AID 2717; inhibition, % at 7.5 µM; cancer stem cell-like cells viability, luminescence; 1.1% of 300,000 active; in the data active = inhibition above about 75%; inconclusive = no clear call, values can overlap the other calls; tested in HMLE shEcad cells
# 697 NFkB inh – lowers PMA/ionomycin-induced NF-kB signal in 697 B cells. inhibition, % at 4 µM. 697 B-cell NF-kB luciferase reporter, 16 h. 0.33% of 330,000 active; in the data active = inhibition above about 35%
# Jurkat NFkB inh – lowers PMA/ionomycin-induced NF-kB signal in Jurkat cells; PMA/ionomycin-induced NF-kB luciferase reporter, luminescence; inhibition, % at 4 µM; 0.53% of 330,000 active; in the data active = inhibition above about 50%
# Numbers without * were called inactive; ? = inconclusive; / = no result shown. Most compounds without a hit are left out; they make up all but 4.5% or so of the library.
SMILES,Mdm2-MdmX inh,aSyn 5UTR inh,Gli-Sufu antag,CSC inhib,697 NFkB inh,Jurkat NFkB inh
CC[C@]12c3[nH]c4cc(CCC(=O)N(C)C)ccc4c3CCN1C(=O)[C@@H](CC(=O)NCc1cccc(C(F)(F)F)c1)C[C@@H]2C(=O)N1CCN(C(=O)C2CC2)CC1,16,/,2,/,3,/
O=C(N/N=C/c1c[nH]c2ccccc12)c1[nH]c2ccc(Br)cc2c1-c1ccccc1,/,-26,48,/,/,/
CCOc1ccc(CC(=O)Nc2ccc(NC(=O)c3ccco3)cc2)cc1OCC,/,66*,8,/,/,/
Oc1ccc(-c2cnc(-c3ccc(O)cc3)nc2)cc1,-122,-29,-63,98*,-173,-97
COc1ccc(C(=O)/C=C/c2ccc(OCc3ccccc3)cc2)cc1CSCC(=O)O,5,-28,5,79*,3,-20
N/N=C/C(=N\Nc1ccc(Cl)cc1)C(=O)c1ccncc1,-19,3,9,76*,12,8
CCCCOc1ccc(S(=O)(=O)N2CCN(c3ccc(N4CCN(CC)CC4)nn3)CC2)cc1,34,11,16,95*,-7,1
CCOc1ccccc1OCC(=O)N/N=C(\C)Cc1ccc(OC)cc1,11,87*,37,30,13,-2
CCN(CC)CCCNC(=O)c1cc2c(Cl)nc3ccccc3c2s1,-9,-51,15,77*,-15,-48
CCc1ccc2[nH]c(=O)c(C3C(C#N)=C(N)Oc4c3ccc3cccnc43)cc2c1 (stereo not drawn),34,21,5,97*,16,-5
O=C(NC12CC3CC(CC(C3)C1)C2)c1ccc([N+](=O)[O-])o1,39,-200,-14,80*,11,13
COc1ccc(-n2nc(C(=O)NCC(=O)NCCCN3CC(C)CC(C)C3)c3ccccc3c2=O)cc1OC (stereo not drawn),2,-9,23,-14,7,12
CCC(C(=O)OCc1csc(CC(=O)Nc2ccccc2C)n1)c1ccccc1 (stereo not drawn),-10,/,3,/,-5,11
O=C1/C(=C/c2cccnc2)CCC/C1=C\c1cccnc1,/,/,3,103*,/,/
CCc1ccc(OCc2n[nH]c(=S)n2C(C)CCCC(C)C)cc1 (stereo not drawn),28,3,-4,118*,11,11
Cc1ccccc1CSc1ccc(-c2ccc3c(c2)OCO3)nn1,-138,-83,-49,87*,-42,-28
Cc1cccc(-c2nnc(NC(=O)c3ccc(Cl)cc3)o2)c1,44,-4,-3,89*,-10,2
Nc1ccc(S(=O)(=O)Nc2nccs2)cc1N=Nc1ccccc1[N+](=O)[O-],/,/,2,/,/,/
OCCCNc1cc(-c2ccccc2)nc2cc(-c3ccc(F)cc3)nn12,12,-27,0,83*,-39,-17
CC(C)N1CCc2c(sc(NC(=O)c3nc4ccccc4s3)c2C(N)=O)C1,14,-58,7,-3,11,-15
Cc1nc(N/N=C/c2ccccn2)sc1C,/,/,58*,70,/,/
O=C(NNc1ccccc1)C(=O)NNS(=O)(=O)c1ccc([N+](=O)[O-])cc1,-2,13,4,92*,18,22
COc1ccc(-c2sc3cc4c(cc3c2C#CC2(O)CCCCC2)OCO4)cc1,6,/,10,112*,-17,-11
Cc1ccc(NC(=O)CSCC(=O)NCc2cccc(C(F)(F)F)c2)cc1,30,15,4,4,-1,6
CC1(C)CC(=O)C2=C(C1)OC(c1ccncc1)C(C#N)=C2N (stereo not drawn),-4,12,8,/,-9,-6
SMILES,Mdm2-MdmX inh,aSyn 5UTR inh,Gli-Sufu antag,CSC inhib,697 NFkB inh,Jurkat NFkB inh
N#Cc1c(N)n(C2CCCCC2)c2nc3ccccc3nc12,37,62*,17,11,14,29
Cc1nn(Cc2cccc(F)c2)c(C)c1NC(=O)c1ccc(COc2ccccc2Cl)cc1,49,69*,30,101*,10,16
O=C(CSc1nc2cc(Cl)ccc2c(=O)n1Cc1ccco1)Nc1ccc(S(=O)(=O)N2CCOCC2)cc1,15,33,10,4,-19,-3
CCN(Cc1ccc(OC)c(F)c1)C(=O)C1CCCO1 (stereo not drawn),-5,16,19,-13,9,-17
Cc1ccc(Cl)cc1N1CCN(CC(=O)NC2CCCc3ccccc32)CC1 (stereo not drawn),17,-3,21,78*,-34,-10
COC(=O)C1=[N+]([O-])OC(C(=O)OC)C1c1c[nH]c2ccccc12 (stereo not drawn),12,-12,0,-7,-1,-4
c1cc2c(cc1-c1csc(NNC3=NCCCCC3)n1)OCCO2,-27,-70,-21,18,-53,-42
COc1cc(C(=O)N/N=C/c2sccc2C)cc(OC)c1OC,/,114*,25,/,/,/
CCCC(c1nnnn1CC1CCCO1)N1CCN(c2cc(Cl)ccc2C)CC1 (stereo not drawn),20,22,12,99*,2,8
COc1ccccc1Nc1nc(-c2sc(N)nc2C)cs1,10,-11,-7,-10,-13,4
Cc1ccc2c(c1)N(CC(=O)NC1CCC(C)CC1)C(=O)c1cccnc1O2 (stereo not drawn),-32,17,0,/,-21,-15
CN1CCN(c2ccc(C(=O)c3ccccc3)cc2[N+](=O)[O-])CC1,10,1,1,83*,-12,-26
CNc1nc(-c2ccccn2)nnc1-c1ccccc1,26,-9,24,23,2,-8
O=C(/C=C/c1cccc([N+](=O)[O-])c1)c1ccco1,31,-55,27,7,1,4
Cc1ccc(C#N)c(SCc2cc3c(cc2Cl)OCO3)n1,24,-9,-3,1,-5,14
CCn1ncc(CN2CCC(Oc3cc(C(=O)NC4CC4)ccc3OC)CC2)c1C,-9,9,7,-4,-11,15
O=C(N/N=C/c1cccs1)c1n[nH]c2c1CCCC2,30,82*,-15,50,-87,-17
CN(C)c1ccc(/C=N/Nc2cccc(C(=O)O)c2)cc1,3,77*,-145,-2,-47,22
O=C(Cn1ncc(Cl)c(Cl)c1=O)N1CCc2ccccc21,/,135*,/,/,/,/
Cc1nn(Cc2ccc(Cl)cc2)c(C)c1NC(=O)c1cc(-c2ccc3c(c2)OCO3)on1,-6,?,-14,83*,21,44
CCOC(=O)C(C)CC(C)C(=O)N1CCOCCOCCN(C(=O)C(C)CC(C)C(=O)OCC)CCOCC1 (stereo not drawn),10,13,1,/,11,8
COc1ccc(CNC(=O)c2cccnc2)cc1,-23,4,-3,4,-1,-11
COc1cc(N=Nc2ccc3ccccc3c2)ccc1O,-131,-144,-60,93*,-118,-106
O=C(CN1C(=O)NC2(CCCCCC2)C1=O)c1ccc(F)cc1,11,-15,-12,-5,8,2
CC(C)CC(=O)Nc1ccc(C(=O)NNC(=S)NC(=O)C2CCCCC2)cc1,47,67*,-5,0,12,17
Cc1ccc(Cn2c(O)c(N=NC(=S)Nc3ccccc3F)c3cc(S(=O)(=O)N4CCOCC4)ccc32)cc1,/,66*,1,/,/,/
COc1ccc(C2CC(c3ccccc3OC(C)=O)=NN2C(=O)/C=C/c2ccccc2)cc1 (stereo not drawn),-2,-3,11,-4,-10,8
